# Experiment: MM1S cell viability effects, profiling panel, calcein-AM fluorescence, 48 h, basal (AID 1165);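 further: viability of MM1S multiple myeloma cells under basal unstimulated conditions; test concentration not given here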
# Conditions: higher = more signal
row,Compound,z-score
1,COCC(=C=CC[C@H](O)c1cccc(OCCO)c1)C[C@H](O)COCc1ccccc1,0.103
2,C=CCOC(=O)[C@H]1[C@@H]2C(=O)O[C@@H](c3ccccc3)[C@@H](c3ccccc3)N2[C@@H](c2ccc(OCCOC(=O)[C@H]3C[C@H]4C(=O)N[C@@H](CCCCNC(C)=O)C(=O)N4[C@H]3c3cccc(OCCO)c3)cc2)[C@]12C(=O)Nc1ccc(I)cc12,0.035
3,Cc1c(NC(=O)/C(C#N)=C/c2ccccc2Cl)c(=O)n(-c2ccccc2)n1C,0.867
4,C=C(C(=O)CC[C@@H](OC(=O)c1ccccc1-c1ccccc1C(=O)O)c1ccccc1OCCO)C(C)C,-2.67
5,COc1ccc([Si](C)(C)[C@@H]2[C@@H](CC(=O)N3Cc4ccccc4C[C@H]3CO)O[C@]3(C(=O)N(Cc4ccc(N5CCC5=O)cc4)c4ccccc43)[C@H]2C)cc1,-0.0069
6,C=C[C@@H](OC)[C@H](OC(=O)Nc1ccc(OC)cc1)c1ccc(OC)c(O)c1,-0.0794
7,CCOC(=O)C1=CCC(c2ccco2)N(S(=O)(=O)c2ccc(C)cc2)C1 (stereo unspecified),-2.93
8,C=CCNC(=O)[C@H]1[C@@H]2C(=O)O[C@@H](c3ccccc3)[C@@H](c3ccccc3)N2[C@@H](c2ccc(OCCO)cc2)[C@]12C(=O)N(C(=O)OCCOC)c1ccc(C#Cc3ccc(OC)cc3)cc12,-0.303
9,CN1C=C(C(=O)OCCS(C)(=O)=O)C(C(=O)OCCS(C)(=O)=O)=CC(c2ccc(CO)cc2)=CC1c1cccs1 (stereo unspecified),-1.43
10,COC(=O)C1N=C(c2ccc(OCCCO)cc2)N(c2ccccc2)O1 (stereo unspecified),-0.943
11,CC(C)N1CC=CC23O[C@@H]4/C=C\CCCOC(=O)C4[C@H]2C(=O)N(CCCCCCO)[C@@H]3C1=O (stereo partly specified),1.49
